PTHR1 ag: agonists of human PTHR1 parathyroid hormone receptor. Q03431. 0.075% of 410,000 active. Potency, µM (titrated, usually from 115 µM), actives largely listed as activators. HEK293 GP2 PTHR1 cells, GloSensor cAMP luminescence, 1 h; note: nearly all actives have a fitted effect of over 55% in size
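HEK-293-derived GP2 cells expressing PTHR1 and a GloSensor cAMP reporter, 3,000/well, plated overnight, given luciferin plus IBMX (each 0.5 mM as added) for 1 h at 37 °C, then compound for 1 h at 37 °C. Luminescence was read after 15 min at room temperature.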
GLP1R inv ag: GLP-1 receptor (human) inverse agonism; P43220; HEK293 GLP-1R CRE-luciferase, luminescence, 24 h; GLP-1R form is constitutively active; Potency, µM (titrated, usually from 38.3 µM), usual class: inhibitors; 1.6% of 410,000 active; note: nearly all actives have a fitted effect of over 55% in size
Target sequence (P43220 whole entry, looked up): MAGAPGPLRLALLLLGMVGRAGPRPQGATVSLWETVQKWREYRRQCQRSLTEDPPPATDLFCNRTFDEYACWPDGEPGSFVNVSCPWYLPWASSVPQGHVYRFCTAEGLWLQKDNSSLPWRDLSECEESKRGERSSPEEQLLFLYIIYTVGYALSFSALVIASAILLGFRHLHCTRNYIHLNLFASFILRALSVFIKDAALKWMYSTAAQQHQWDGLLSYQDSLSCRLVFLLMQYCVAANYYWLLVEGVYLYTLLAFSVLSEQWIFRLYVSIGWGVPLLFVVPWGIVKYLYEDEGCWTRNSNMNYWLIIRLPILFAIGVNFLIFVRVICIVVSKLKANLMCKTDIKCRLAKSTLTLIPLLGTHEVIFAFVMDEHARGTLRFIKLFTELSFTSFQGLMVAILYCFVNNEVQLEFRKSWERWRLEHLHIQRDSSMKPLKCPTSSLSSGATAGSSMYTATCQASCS
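HEK293 cells stably co-expressing a cAMP-responsive luciferase reporter and constitutively active GLP-1R were seeded, incubated 12 h, then exposed to compounds for 24 h at 37 C. Luminescence was read 12 min after detection reagent; inverse agonists lower signal.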
LDHA inh: blocks human lactate dehydrogenase A; purified LDHA, NADH/diaphorase-resazurin fluorescence; active compounds read low; activity change, % (values are at about 110 or 230 µM); 0.15% of 480,000 active; AID 1347041; in the data active = activity change below about -30%; inconclusive = mostly about -25% to -30%
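Human LDH5 (2 nM) was incubated with 0.06 mM NADH and 0.2 mM pyruvate for 5 min at room temperature in Tris pH 7.4. Remaining NADH was coupled through diaphorase/resazurin, and resorufin fluorescence was read at 0 and 20 min.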
HEK293 tox: cytotoxic in the GLP-1 receptor inverse agonist counter-screen. Potency, µM (doses to about 38.3 µM), actives largely listed as inhibitors. HEK293 cAMP-luciferase reporter cells, luminescence, 24 h. 0.13% of 410,000 active;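 note: loss of luciferase light is scored as toxicity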
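Compound-treated cells are incubated 24 hr at 37 deg C under 5% CO2 after a 12 hour attachment period, then luciferase detection reagent is added and luminescence is measured following 12 min at room temperature; lowered signal indicates toxicity.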
IDH1 R132H inh: inhibitors of human mutant IDH1 R132H | O75874 | IDH1-R132H enzyme, NADPH consumption, diaphorase/resazurin fluorescence | Potency, µM (titrated, usually from 76.6 µM), actives largely listed as inhibitors | 0.093% of 390,000 active | AID 602179; note: nearly all actives have a fitted effect of over 65% in size
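IDH1-R132H (0.5 ug/mL dispensed) in pH 7.5 Tris buffer was preincubated 30 min with compound, then given a substrate mix of 0.016 mM NADPH and 2 mM alpha-KG for 80 min at room temperature; remaining NADPH was read by diaphorase/resazurin fluorescence.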
GLP-1R agonist: activates the human GLP-1 receptor. P43220. HEK293 GLP-1R CRE-luciferase, luminescence, 4-6 h; cells express a hypersensitive GLP-1R form. Potency, µM (highest dose often 45.6 µM), most hits filed as activators. 0.007% of 380,000 active. AID 624172
Numbers stand for hits; – = inactive; ? = inconclusive; · = no result shown. Most compounds without a hit are left out; they make up all but 1.7% or so of the library. Unless noted, calls come from the whole dose curve; as a rule, active = well fitted curve in the direction sought with a large enough effect; inconclusive = small, poorly fitted or top-dose-only effect, or another doubt; inactive = no such curve, though single readings can be large; an effect the other way counts as inactive or inconclusive.

SMILES	PTHR1 ag	GLP1R inv ag	LDHA inh	HEK293 tox	IDH1 R132H inh	GLP-1R agonist
CN(C)C(=O)O/N=C(\N)COc1ccc(C(C)(C)C)cc1	–	?	–	3.16µM	–	–
CC(Nc1ccc([N+](=O)[O-])c2nonc12)c1ccc(Cl)cc1 (centres undefined)	·	·	–	·	·	·
O=C(O)c1cn(Cc2ccccc2)nc1-c1ccccc1	–	–	–	–	–	–
OCC1CN2CCC1CC2 (centres undefined)	·	·	–	·	·	·
C[C@H]1[C@@H](OS(=O)(=O)O)C[C@@H]2C[C@H]([C@@H](O)c3cc(=O)[nH]c(=O)[nH]3)NC3=NC[C@H]1N32	–	2.5µM	–	·	–	–
CC1=C(C(=O)c2ccccc2)C2(C(=O)Nc3ccc(Br)cc32)C(C(=O)OCc2ccccc2)=C(N)O1 (centres undefined)	·	·	–	·	·	·
CCOP(=O)(OCC)c1nc(-c2ccc(Br)cc2)oc1N1CCCCC1	–	8.91µM	–	–	–	–
COC(=O)C1=C(c2ccc(F)cc2OCc2ccccc2)C[C@@H]2CC[C@H]1N2C(=O)NCc1ccccc1C(F)(F)F	–	12.6µM	–	–	–	–
Cc1ccc2nc(-c3ccccc3)cc(C(=O)N3CCN(c4ccccc4O)CC3)c2c1	–	10µM	–	?	–	–
O=C(CSC(c1ccccc1)c1ccccc1)Nc1ccc2c(c1)OCCCO2	·	·	–	·	·	·
Cn1c(O)c(/C=N/Nc2ccccc2)c(=O)n(C)c1=O	–	10µM	–	?	–	–
Cc1ccc(-c2nnc(N3CCN(c4ccccn4)CC3)c3ccccc23)cc1	–	8.9µM	–	11µM	–	–
CCC1CCC(NC2CCC(CC)CC2)CC1 (centres undefined)	·	·	–	·	·	·
O=c1c2ccccc2nc(-c2ccccc2)n1-c1ccccc1	–	5µM	–	–	–	–
O=C(CN1c2ccccc2Sc2ccccc21)NNC(=O)Nc1ccc(Cl)cc1	–	1.41µM	–	?	–	–
Cc1ccc(OCC(=O)N2CCN(Cc3cccnc3)CC2)cc1	–	–	-32	–	–	–
O=c1c2ccccc2nc(-c2ccccc2)n1-c1ccncc1	?	–	–	–	–	–
Cc1ccc(OCCOc2cccc(C=C3C(=O)NC(=O)NC3=O)c2)c(C)c1	–	6.3µM	–	–	–	–
Clc1ccc2c(c1)C(OC1CN3CCC1CC3)c1ccccc1CS2 (centres undefined)	–	2.8µM	–	?	–	–
CNC(=O)NC(=O)COC(=O)c1cn(C)c2ccccc12	·	·	–	·	·	·
CCC(CC)COC(=O)C1=C(C)N[C@]2(C)C[C@H]1c1ccccc1O2	·	·	–	·	·	·
Cn1c(O)c(C=Nc2ccccc2)c(=O)n(C)c1=O	–	–	–	–	–	–
CC(C)CCOP(=O)(c1ccc(N(C)C)cc1)C(O)c1ccc(Cl)cc1Cl (centres undefined)	–	6.3µM	–	?	–	–
COC(=O)C1=C(C)N(Cc2ccccc2)C(=NCc2cccc(C(F)(F)F)c2)N[C@H]1c1cccc(F)c1	–	?	–	22µM	–	–
O=C(Nc1ccc(Cl)c(C(F)(F)F)c1)c1ccc2c(c1)CCN2S(=O)(=O)c1ccccc1	–	5µM	–	–	–	·
SMILES	PTHR1 ag	GLP1R inv ag	LDHA inh	HEK293 tox	IDH1 R132H inh	GLP-1R agonist
c1nc(CN2CCNCC2)cs1	·	·	–	·	·	·
CC(C)(C)NC(=O)N1c2ccccc2Sc2ccccc21	–	?	–	–	–	–
COC(=O)C1=C(c2ccc(OCc3ccccc3)cc2)C[C@@H]2CC[C@H]1N2C(=O)NCc1ccc(C(C)(C)C)cc1	–	4.47µM	–	–	–	–
Cc1cccc(Nc2nc(NCc3ccco3)c3ccccc3n2)c1	–	2.24µM	–	?	–	–
COC(=O)c1ccc(Cl)c(NC(=O)CN2CCN(Cc3ccccc3)CC2)c1	–	?	–	–	–	–
Cc1ccc(-c2nc3ccccc3c(=O)n2-c2ccccn2)cc1	–	–	–	–	–	–
Cc1ccc2nc(-c3ccncc3)cc(C(=O)N3CCC4(CC3)OCCO4)c2c1	–	–	–	–	–	–
Cc1ccc2sc(N(CCCN(C)C)C(=O)CCS(=O)(=O)c3ccccc3)nc2c1C	–	?	–	?	–	–

Screens as filed in PubChem BioAssay.
